Screens as filed in PubChem BioAssay.
This is a sample that favours compounds with a hit; in the whole collection about 1.4% have one here.
14-3-3 Bad PPI: inhibitors of 14-3-3 zeta/Bad binding, primary screen, biochemical, TR-FRET, bovine 14-3-3 zeta; 14-3-3 protein zeta/delta (Bos taurus), P63103; TR-FRET 14-3-3zeta/Dy647-pBad peptide displacement, 1 h; inhibition, % at 21.7 µM; 220,000 compounds, 0.71% hits; AID 781, 2007;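 active = inhibition above about 70%, limit read from the data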
Target sequence (P63103 whole entry, looked up): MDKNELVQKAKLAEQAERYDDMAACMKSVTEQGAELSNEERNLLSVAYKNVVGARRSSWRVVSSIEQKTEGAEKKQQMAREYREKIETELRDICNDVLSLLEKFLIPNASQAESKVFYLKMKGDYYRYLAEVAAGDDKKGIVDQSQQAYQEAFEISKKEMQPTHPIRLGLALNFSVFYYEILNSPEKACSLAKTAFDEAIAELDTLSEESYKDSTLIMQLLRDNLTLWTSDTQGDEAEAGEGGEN
MsrA act: bovine MsrA enzyme activators, primary screen, biochemical, absorbance, HTS; 360,000 compounds, 0.3% hits; activation, % at 10.6 µM; purified bovine MsrA, absorbance read-out; AID 602163, 2012; in the data active = activation above about 7.5%
p-CIP stab down: p/CIP-EGFP fusion destabilizers, primary screen, fluorescence, F442A cells. Q05BA5. 16 h. decrease of EGFP signal, % at 10 µM. 290,000 compounds, 0.01% hits;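 active = EGFP signal decrease of at least 30% at 10 µM or well 3 SD below plate mean, unless failing retest; inactive = the rest, including hits failing retest or dose response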
MsrA inhibitor: bovine MsrA enzyme inhibitors, primary screen, biochemical, absorbance, HTS; purified bovine MsrA, absorbance read-out; 360,000 compounds, 0.75% hits; inhibition, % at 15.5 µM
MsrA inh confirm: bovine MsrA inhibitors, retest, confirmation, biochemical, absorbance, HTS | 2,300 compounds, 41% hits | inhibition, % at 15.5 µM | purified bovine MsrA, absorbance read-out | AID 651822, 2012 | shares compounds with MsrA inhibitor;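 note: coupled to thioredoxin reductase with NADPH and selenocystamine and DMSO as substrate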
Large screens that a line does not name were inactive (follow-up assays come after a bar, where shown). Cut-off read from the data, not from the text of the source, unless noted: active = inhibition above about 4.5%; inactive = the rest.

CNS(=O)(=O)c1cccc(C(=O)OCCCOC(=O)c2cccc(S(=O)(=O)NC)c2)c1	none (no result: 14-3-3 Bad PPI)
CCCOc1ccccc1/C=N/Nc1ccnc(=O)[nH]1	none (no result: 14-3-3 Bad PPI)
COc1ccc(C2CC(=O)C(c3cccc(Cl)c3)=CN2Cc2ccccc2)cc1 (stereo not drawn)	none (no result: 14-3-3 Bad PPI, MsrA act, p-CIP stab down)
CN(C)c1ccc(/C=C/C=N/Nc2nc(N3CCOCC3)nc(N3CCOCC3)n2)cc1	MsrA inhibitor 6.0 | MsrA inh confirm inactive
CSCC[C@@H](C(=O)Nc1ccc2c(c1)OCCO2)N1Cc2ccccc2C1=O	none
CC(C)NC(=O)Nc1ccc2c(c1)C(=O)N([C@H](C)CO)C[C@H](C)[C@@H](CN(C)S(=O)(=O)c1cn(C)cn1)O2	none (no result: 14-3-3 Bad PPI, p-CIP stab down)
O=C(C1=C(c2ccccc2)C(=O)c2ccccc2C1=O)c1ccccc1	MsrA inhibitor 72 | MsrA inh confirm 59
COCc1cc(C)nc(N/N=C/c2ccc(-c3ccc(Cl)cc3[N+](=O)[O-])o2)c1C#N	14-3-3 Bad PPI 85.9, MsrA inhibitor 6.4 | MsrA inh confirm inactive
NC1=C(c2ccc([N+](=O)[O-])cc2)C(=O)CO1	none
CC[n+]1c(/C=C/N(C)c2ccccc2)oc2ccc(Cl)cc21	none
CN(C)/C=C/c1oc2ccc(O)cc2c1[N+](=O)[O-]	MsrA inhibitor 5.5 | MsrA inh confirm inactive
Cc1ccc(S(=O)(=O)C2(C(=O)N3CCN(c4ccccc4F)CC3)CC2)cc1	none (no result: 14-3-3 Bad PPI)
Cc1cc(C(=O)N/N=C/c2sccc2C)no1	none
c1ccc(-c2onc3cc4c(cc23)OCCO4)cc1	MsrA inhibitor 5.1 | MsrA inh confirm inactive
CCOC(=O)C(C)/C(C)=N\Nc1ccc([N+](=O)[O-])cc1[N+](=O)[O-] (stereo not drawn)	MsrA inhibitor 15 | MsrA inh confirm 13
CC(=O)c1ccc(-c2ccc(C(=O)NC3CC(C)(C)NC(C)(C)C3)o2)cc1	MsrA inhibitor 5.4 (no result: 14-3-3 Bad PPI, p-CIP stab down) | MsrA inh confirm 5.3
Cc1c(NC(=S)N/N=C/c2cc([N+](=O)[O-])ccc2O)c(=O)n(-c2ccccc2)n1C	none
Cc1ccsc1/C=N/NC(=O)c1ccco1	MsrA inhibitor 5.6 | MsrA inh confirm 5.8
Cc1ccc(S(=O)(=O)Nc2ccccc2F)cc1C(=O)N1CCN(c2ccccc2O)CC1	none (no result: 14-3-3 Bad PPI, p-CIP stab down)
CCOc1cc(CN2CCC(N3CCC(C(=O)NC4CC4)CC3)CC2)ccc1O	none (no result: 14-3-3 Bad PPI, p-CIP stab down)
Cc1cc2nc(N3C(=O)CNC3=S)sc2cc1C	MsrA inhibitor 7.7 | MsrA inh confirm 4.9
CCC1CCCCN1C(=O)NC(=O)c1ccccc1 (stereo not drawn)	none (no result: 14-3-3 Bad PPI)
CS(=O)(=O)c1ccc2nc(NC(=O)c3ccc(NS(=O)(=O)c4cccc([N+](=O)[O-])c4)cc3)sc2c1	MsrA inhibitor 5.3 | MsrA inh confirm 5.3
COC(=O)C1=C(C)N(C)C(=NCc2ccc3c(c2)OCO3)NC1c1ccccc1 (stereo not drawn)	none (no result: 14-3-3 Bad PPI, MsrA act, p-CIP stab down)
Cc1cc(C(=O)N/N=C/C=C/c2ccc(Br)cc2)n[nH]1	MsrA inhibitor 6.0 (no result: 14-3-3 Bad PPI) | MsrA inh confirm inactive
COC(=O)C1CC(Cl)CN1c1ncc(C(F)(F)F)cc1Cl (stereo not drawn)	MsrA inhibitor 5.1 | MsrA inh confirm inactive
CCOCCn1c(=NC(=O)CSCC(=O)Nc2cc(C)on2)sc2cc(OC)ccc21	MsrA inhibitor 6.3 (no result: 14-3-3 Bad PPI) | MsrA inh confirm inactive
CNS(=O)(=O)c1cccc(C(=O)OCC(=O)c2cc3ccccc3o2)c1	MsrA inhibitor 23.8 | MsrA inh confirm 18.8
COc1cc(/C=C/C(=O)Nc2ccc3[nH]c(=O)[nH]c3c2)cc(OC)c1OC	MsrA inhibitor 5.6 | MsrA inh confirm inactive
COc1cc(NC(=O)Cc2ccccc2)c(C(=O)O)cc1OC	none
COc1cccc(/C=C2\CCC(C3CCCC3)C2=O)c1OC (stereo not drawn)	none (no result: 14-3-3 Bad PPI)
c1ccc(Cc2cnc(N3CCN(Cc4csc5ccccc45)CC3)nc2)cc1	none (no result: 14-3-3 Bad PPI, MsrA act, p-CIP stab down)
BrC(=C\c1ccccc1)/C=N/Nc1nc(N2CCOCC2)nc(N2CCOCC2)n1	MsrA inhibitor 5.3 | MsrA inh confirm 4.8
CN1/C(=C\C=C(C#N)C#N)C(C)(C)c2ccccc21	none
Nc1ccc(-c2nc3ccc(N)cc3s2)cc1	MsrA inhibitor 5.6 | MsrA inh confirm 7.5
COc1cc2c(cc1O)CC[n+]1cc3c(OC)c(OC)ccc3cc1-2	MsrA inhibitor 5.2 | MsrA inh confirm inactive
Fc1cnc(N2CCOCC2)nc1N1CCc2ccccc21	MsrA inhibitor 8.0 | MsrA inh confirm inactive
CCCC(C(=O)Nc1nccs1)c1ccccc1 (stereo not drawn)	MsrA inhibitor 21 | MsrA inh confirm inactive
C/C(=N\NC(=O)c1cccc(C)c1)c1ccc(N2CCOCC2)cc1	MsrA inhibitor 5.3 | MsrA inh confirm inactive
CCC(CC)=NNc1ccc([N+](=O)[O-])cc1[N+](=O)[O-]	none
BrC(/C=C\c1ccccc1)=N/Nc1nc(N2CCOCC2)nc(N2CCOCC2)n1	MsrA inhibitor 6.7 | MsrA inh confirm 4.6
